Source: PubChem BioAssay (National Center for Advancing Translational Sciences (NCATS))
FMDV antiviral – foot and mouth disease virus antiviral activity | actives 1.2% (n = 410,000) | AID 1159524 | Potency, µM (top dose mostly 57.9 µM), inactives show at the highest dose activity change, negative = inhibition, most hits filed as inhibitors | FMDV antiviral cell-based qHTS; calls by dose curve; tested in HEK293T cells; note: read-out not given here; potency is the fitted concentration of half-maximal effect; nearly all actives have a fitted effect of over 45% in size
Vaccinia Venus – vaccinia inhibition (Venus reporter) | Vaccinia virus Venus reporter expression, fluorescence | Potency, µM (highest dose often 36.5 µM), for inactives: top-dose activity change, negative = inhibition, usual class: inhibitors | actives 0.46% (n = 330,000); calls by dose curve; tested in A549 cells; note: potency is the fitted concentration of half-maximal effect; nearly all actives have a fitted effect of over 30% in size
MARV entry inh – inhibitors of Marburg virus binding or cell entry | Marburg virus pseudotyped entry inhibition, cell reporter | Potency, µM (top dose mostly 37.8 µM), for the others: at the top dose activity change, negative = inhibition, usual class: inhibitors | actives 1.8% (n = 300,000); calls by dose curve; tested in HEK293 cells; note: potency is the fitted concentration of half-maximal effect
Lassa entry inh – Lassa virus entry inhibition. Lassa virus pseudotype entry inhibition, cell reporter. Potency, µM (series often up to 37.9 µM), without a hit: at the highest dose activity change, negative = inhibition, hits mostly inhibitors. actives 1.2% (n = 300,000). AID 540256; calls by dose curve; tested in HEK293 cells; note: potency is the fitted concentration of half-maximal effect; nearly all actives have a fitted effect of over 50% in size
Vaccinia mCherry – inhibitors of vaccinia virus infection (mCherry reporter signal); Potency, µM (series often up to 36.5 µM), for inactives: at the top dose activity change, negative = inhibition, hits mostly inhibitors; AID 720579; actives 0.63% (n = 310,000); Vaccinia virus mCherry reporter infection, fluorescence; calls by dose curve; tested in A549 cells; note: potency is the fitted concentration of half-maximal effect; nearly all actives have a fitted effect of over 35% in size
HCMV inh – inhibitors of human cytomegalovirus; HFF cells, HCMV-luciferase reporter, 72 h; active compounds read low; activity change, negative = inhibition, % at 57.5 µM; actives 4.5% (n = 410,000); AID 1259415; in the data active = activity change below about -60%; inconclusive = no clear call, values can overlap the other calls; inactive = above about -39%
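Compounds were evaluated in HFFs infected with an HCMV luciferase reporter virus (MOI 1 PFU/cell). Luciferase in lysates collected 72 h post infection served as the replication measure.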
* marks the source's active call; other numbers are inactive results; i = inactive; ? = inconclusive; nt = no result shown; ! = a repeat was not active; [ ] = dose if it differs, or a comment. Hits are enriched below; roughly 6.5% of the tested compounds scored in any of these assays. % is set by controls: 0 for no effect and ±100 for the full control effect.

SMILES | FMDV antiviral | Vaccinia Venus | MARV entry inh | Lassa entry inh | Vaccinia mCherry | HCMV inh
O=C(c1noc2c1CCCCC2)N1CCN(c2cccc(C(F)(F)F)c2)CC1 | -15% | -17% | nt | -11%[46.1 µM] | -21% | -78*
COc1ccc(S(=O)(=O)N(Cc2cccnc2)Cc2cc3ccccc3[nH]c2=O)cc1 | 20% | nt | nt | nt | nt | ?
CCCn1c(NC(=O)c2ccc(Cl)c(S(=O)(=O)N3CCCC3)c2)nc2ccccc21 | ? | 25µM* | ? | ? | 11µM* | -63*
CCc1nnc(NC(=O)C2CC(=O)N(CCc3ccc(F)cc3)C2)s1 (stereo unspecified) | 2% | -6% | -1%[46.1 µM] | -2%[46.1 µM] | -6% | -64*
Cc1ccc(-c2cn3cccc(C)c3n2)cc1NS(=O)(=O)c1ccccc1 | 19% | -12% | 13%[46.1 µM] | -11%[46.1 µM] | -19% | -85*
CC(C)c1oc(=O)cc2c1[C@@H](O)[C@H]1OC(=O)[C@@]3(C)CC[C@@H](O)[C@@]2(C)C13 (stereo partly specified) | ? | 4µM* | ? | ? | ? | -97*
O=[N+]([O-])c1ccc(N2CCCCC2)cn1 | 35% | nt | nt | nt | nt | 5
CC(=O)[C@@]1(O)CC[C@H]2[C@@H]3CCC4=CC(=O)CC[C@]4(C)[C@H]3CC[C@@]21C | ? | -15% | 18% | 21µM*! | i | 28
COc1cc(-c2cc(-c3ccccc3)nc(SCC(=O)Nc3nccs3)c2C#N)cc(OC)c1OC | -2% | 2% | -27% | -4% | nt | 16
CC1CCCCc2cc(O)ccc2OC(=O)CC1 (stereo unspecified) | nt | nt | nt | nt | nt | -11
CC1CCN(CCC(=O)Nc2ccc(Br)cc2)CC1 | nt | -14% | ? | -29% | -18% | -68*
COC(=O)[C@@H](Cc1c[nH]c2ccccc12)NC(=O)c1ccc2c(c1)OCO2 | -2% | nt | nt | nt | nt | -105*
CC1(Cc2ccccc2OC(F)(F)F)C(=O)Nc2ccc(-c3ccsc3)cc21 (stereo unspecified) | 0% | -13% | nt | nt | i | -75*
Cn1ncc2c(N3CCN(c4ccc(Cl)c(Cl)c4)CC3)ncnc21 | 11µM* | -16% | 18%[46.1 µM] | 3% | -27% | -27
CCOC(=O)C1CCCN(C(=O)c2cnn(-c3ncc4c(n3)-c3ccccc3CCC4)c2C2CC2)C1 (stereo unspecified) | 44% | 0% | nt | nt | -2% | nt
COc1ccc(N(C(=O)CCl)C(C(=O)NCCc2ccccc2)c2cccs2)cc1Cl (stereo unspecified) | 20µM* | 10µM* | ? | 26µM* | ? | -103*
CCN(CC)c1nn2c(=O)c(C(=O)NCc3ccc(OC)cc3OC)cnc2s1 | -10% | -14% | nt | 29%[46.1 µM] | -13% | -10
CC(=O)N1CCc2cc(CNC(=O)Cc3ccc(F)cc3)ccc21 | 34% | -5%[7.34 µM] | nt | 1%[46.1 µM] | -7%[7.34 µM] | 86
CCCCC(c1nnnn1CS(=O)(=O)c1ccc(C)cc1)N1CCN(c2ccccc2)CC1 (stereo unspecified) | -14% | -19% | 14µM* | ? | -22% | -32
C[N+](C)(C)CC(O)CC(=O)[O-] (stereo unspecified) | -3% | -8% | nt | nt | -14% | nt
Cc1ccccc1C(=O)Nc1ccc2c(C#N)c3nc4ccccc4nc3n2c1 | ? | 271% | -17% | 0% | 67% | -65*
COc1ccc(/C=N/NC(=O)c2cc(-c3ccccc3)nc3ccccc23)c(OC)c1 | -10% | nt | nt | nt | nt | 70
O=C(NCCN1CCN(Cc2ccc([N+](=O)[O-])cc2)CC1)C(=O)Nc1ccccc1 | nt | -12% | -6% | 22% | i | 38
O=C1[C@H]2[C@H]3[C@H](O)[C@H](O)C/C(=N\OCc4ccccc4)[C@@H]3CC[C@H]2C(=O)N1C[C@@H]1CCCO1 | nt | nt | 6%[14.2 µM] | nt | nt | nt
CCCCN(CC)CCCNC(=S)Nc1ccc2nc(N3CCN(C)CC3)cc(C)c2c1 | -18% | -9% | 2.5µM* | ? | -19% | -37
SMILES | FMDV antiviral | Vaccinia Venus | MARV entry inh | Lassa entry inh | Vaccinia mCherry | HCMV inh
CC(C)c1ccc(NC2=NCC(=O)N2Cc2cccs2)cc1 | 20% | -23% | ? | ? | -7% | -60*
COc1ccc(CCNC(=O)CCSCc2ccccc2Cl)cc1OC | -18% | -10% | nt | 30%[46.1 µM] | -16% | 2
CC(C)c1ccc(NC(=O)CCn2c(=O)c3cccn3c3ccccc32)cc1 | 0% | 3% | nt | ? | 16% | 64
CCc1ccccc1NS(=O)(=O)c1ccc2c(c1)CCCN2C(=O)C1CCC1 | -28% | -13% | nt | 4%[46.1 µM] | -8% | -17
O=C(Cn1cnc2onc(-c3ccc(F)cc3)c2c1=O)N1CCN(c2ccc(F)cc2)CC1 | -6% | -4% | nt | ? | -13% | -29
O=C(CCl)N=c1sccn1Cc1ccc(Cl)cc1Cl | ? | -14% | ? | ? | i | -99*
COc1ccc2c(c1)c(CCN1CCOCC1)c(C)n2C(=O)c1cccc(Cl)c1Cl | nt | nt | ? | 23µM* | nt | nt
O=C(NCCN1CCN(c2cccc(Cl)c2)CC1)C1COc2ccccc2C1 (stereo unspecified) | -27% | -22% | nt | -22%[46.1 µM] | -18% | 10
Cc1cc(/C=c2/sc3nc4ccccc4n3c2=O)c(C)n1-c1ccccn1 | 0.032µM* | nt | ? | 0.21µM* | nt | -101*
COc1ccccc1C(=O)NC(=O)Nc1ccc(-c2cc(C(F)(F)F)nn2-c2ccccc2)cc1 | ? | -21% | -3%[46.1 µM] | -6%[46.1 µM] | -19% | -36
Cc1ccc(Nc2cc(C)nc(-n3nc(C)cc3C)n2)cc1 | 9% | -7%[7.34 µM] | nt | ? | -10%[7.34 µM] | -92*
COc1ccc(OC)c(CN2CCC3(CCC(CNC(=O)c4ccco4)O3)CC2)c1 (stereo unspecified) | -8% | -1% | nt | nt | -13% | nt
Cc1nn(C)c(C)c1NC(=O)COc1ccc(Cl)cc1 | ? | nt | nt | nt | nt | 0
CC1Cc2cc(S(=O)(=O)CCC(=O)Nc3ccccc3F)ccc2N1C(=O)C1CC1 (stereo unspecified) | -9% | -18% | nt | -11%[46.1 µM] | -19% | ?
O=C(O)/C=C/c1ccc([N+](=O)[O-])o1 | -23% | 4% | ? | 12%[46.1 µM] | i | -36
Cc1cnc(SCC2CCCO2)nc1C1CCCN(C(=O)c2ccc(S(N)(=O)=O)cc2)C1 (stereo unspecified) | 5% | 0% | nt | nt | -15% | nt
COc1ccc(COc2cc(-c3cccc(OC)c3)nc3ccc(NC(=O)c4ccc(OC)cc4)cc23)cc1 | ? | -11% | ? | ? | i | -81*
Cc1noc(C)c1COc1ccccc1C(=O)N1CCN(S(=O)(=O)c2cccc(Cl)c2)CC1 | -24% | -15% | -30% | -3% | i | 4
Cc1ccc(/C=C2\SC(=S)N(CCCC(=O)NC3CCCC3)C2=O)cc1 | 16µM* | -13% | ? | 1.1µM* | -10% | -61*
Cc1nc2c(=O)n(C)c(=O)n(C)c2nc1Cl | ? | -21% | 8.2µM* | ? | ? | -103*
C=C[C@]1(C)C=C2CC[C@H]3[C@@](C)(CCC[C@@]3(C)C(=O)O)[C@@H]2CC1 | -14% | -18% | nt | nt | i | nt
c1ccc(CN=C2NN=C(c3cc4ccccc4o3)CS2)cc1 | 0% | -10% | ? | ? | -14% | -1
O=C(CSc1nnc(-c2ccncc2)n1Cc1ccco1)Nc1ccccc1Cl | -8% | -14% | 5% | 2% | i | 2
